# PubChem BioAssay (NCATS)
# Inconclusive results are not listed. Where a call stands in place of a potency, no number is given. A number with no mark means an inactive call. Active and inactive are the calls of the source. Unless noted, calls follow the shape of the dose curve; as a rule, active = well fitted curve in the direction sought with a large enough effect; inconclusive = small, poorly fitted or top-dose-only effect, or another doubt; inactive = no such curve, though single readings can be large; an effect the other way counts as inactive or inconclusive.
# Tests used:
# [1] = Identifying Small Molecule Inhibitors of Pancreatic Cancer Stem Cells (SN12C, Spheroid) (AID 1259360); conditions: Potency: SN12C spheroid viability; also: potency is read from the fitted curve at half-maximal effect
# Outline: (§1)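 Adherent (2D) versus sphere (3D) formats; spheres generated 14 d in SCM beforehand. Compound transferred by pin tool after 4 h, 48 h incubation, CellTiter-Glo endpoint.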
# [2] = P-glycoprotein substrates identified in KB-3-1 adenocarcinoma cell line, qHTS therapeutic library screen (AID 1346986); also: nearly all actives have a fitted effect of over 60% in size;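 also: potency is read from the fitted curve at half-maximal effect; potency is for cytotoxicity meaning loss of cell viability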
# Outline: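 Viability by CellTiter-Glo after 72 h compound exposure at 37 degree C, 5% CO2. Cytotoxic call: curve class -1.1 to -2.4, maximum response >50%, AC50 < 10 uM, compared across KB-3-1 and P-gp-overexpressing KB-8-5-11.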
# [3] = P-glycoprotein substrates identified in KB-8-5-11 adenocarcinoma cell line, qHTS therapeutic library screen (AID 1346987); also: nearly all actives have a fitted effect of over 65% in size; also: potency is read from the fitted curve at half-maximal effect
# Outline: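 In this qHTS, P-gp-rich KB-8-5-11 cells received library compounds across a concentration range. Viability was quantified by luminescence after 72 h at 37 degree C.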
# [4] = NS1 protein of Zika virus - qHTS assay to identify small molecule inhibitors in human HEK 293 cells (AID 1347053); also: nearly all actives have a fitted effect of over 55% in size; also: potency is read from the fitted curve at half-maximal effect
# Outline: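 Readout was TR-FRET using paired anti-NS1 antibodies after 24 h infection of HEK 293 cells with ZIKV MR766 (MOI = 0.5). Compound preceded virus by 1 h; reduced signal reflects lower NS1 expression.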
# [5] = Identifying Small Molecule Inhibitors of Pancreatic Cancer Stem Cells (Panc1, Adherent) (AID 1259362); conditions: Potency: viability;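 also: compound exposure lasted 48 h before the viability read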
# Outline: as §1
# [6] = Identifying Small Molecule Inhibitors of Pancreatic Cancer Stem Cells (A278, Adherent) (AID 1259361);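 also: viability read after 48 h compound exposure; nearly all actives have a fitted effect of over 35% in size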
# Outline: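 Spheroids grown 14 days in stem cell media on hydrogel-coated nonadherent plates; 2D lines seeded directly. Compounds added after 4 h attachment, 48 h at 37C, 5% CO2; CellTiter-Glo luminescence normalized to DMSO (no inhibition) and no-cell wells (full inhibition).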
# [7] = molecular target: Atrial natriuretic peptide receptor 2 (Homo sapiens) (UniProt P20594); experiment: Natriuretic polypeptide receptor (hNpr2) antagonism - Pilot subtype selectivity assay (AID 1347050; calls by dose curve)
# Sequence of Atrial natriuretic peptide receptor 2 (Homo sapiens) (P20594 whole entry, looked up): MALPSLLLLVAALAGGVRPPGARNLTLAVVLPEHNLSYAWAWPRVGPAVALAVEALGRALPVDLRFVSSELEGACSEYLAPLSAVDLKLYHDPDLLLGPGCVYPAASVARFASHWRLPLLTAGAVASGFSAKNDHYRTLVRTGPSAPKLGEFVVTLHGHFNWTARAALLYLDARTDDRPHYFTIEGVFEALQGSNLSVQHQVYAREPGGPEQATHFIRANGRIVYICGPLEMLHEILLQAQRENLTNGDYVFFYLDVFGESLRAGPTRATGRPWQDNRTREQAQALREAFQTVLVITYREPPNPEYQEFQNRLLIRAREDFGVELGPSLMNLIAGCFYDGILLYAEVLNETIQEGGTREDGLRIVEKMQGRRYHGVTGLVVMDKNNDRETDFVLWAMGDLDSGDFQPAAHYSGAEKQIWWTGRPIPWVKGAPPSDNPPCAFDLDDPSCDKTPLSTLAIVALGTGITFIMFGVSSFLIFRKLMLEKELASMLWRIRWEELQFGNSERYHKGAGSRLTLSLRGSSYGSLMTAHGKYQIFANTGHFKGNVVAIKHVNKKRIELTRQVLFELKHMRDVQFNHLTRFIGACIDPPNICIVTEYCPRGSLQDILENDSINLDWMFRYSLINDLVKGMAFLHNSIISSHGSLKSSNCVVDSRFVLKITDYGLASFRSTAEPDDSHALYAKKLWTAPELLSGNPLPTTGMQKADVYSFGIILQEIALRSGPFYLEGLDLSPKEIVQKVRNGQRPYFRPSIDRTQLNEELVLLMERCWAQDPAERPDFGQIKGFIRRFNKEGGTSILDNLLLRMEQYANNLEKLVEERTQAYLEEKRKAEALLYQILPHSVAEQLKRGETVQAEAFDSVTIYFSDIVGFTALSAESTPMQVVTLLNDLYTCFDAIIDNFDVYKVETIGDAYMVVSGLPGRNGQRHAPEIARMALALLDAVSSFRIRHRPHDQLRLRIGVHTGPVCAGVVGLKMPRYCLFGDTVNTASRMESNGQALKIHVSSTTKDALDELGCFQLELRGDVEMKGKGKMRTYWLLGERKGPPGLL
# Outline: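 Luminescence from a genetically encoded cGMP luciferase biosensor in hNpr2-expressing HEK293 cells is read before and 20 min after adding 1 nM hNppC. Test compounds, in interplate 1:5 titrations, are added 30-50 min ahead of the agonist.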
# [8] = Natriuretic polypeptide receptor (hNpr1) antagonism - Pilot counterscreen GloSensor control cell line (AID 1347045; calls by dose curve; also: series mostly up to about 38 µM)
# Outline: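 HEK293 cGMP-sensor cells; 2% GloSensor reagent 2 h RT; LOPAC compounds in 1:5 titrations 30-50 min; 50 uM SNP 20 min; luminescence pre-read and post-read.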
smiles,measurement,setting,value
COc1cc(Nc2ncc3c(n2)-c2ccc(Cl)cc2C(c2c(F)cccc2OC)=NC3)ccc1C(=O)O,Potency,[1],inactive
same,Potency,[2],0.103 µM (active)
same,Potency,[3],0.0833 µM (active)
same,Potency,[4],inactive
CCCn1c(=O)c2[nH]c(C34CC5CC3C[C@@H](C5)C4)nc2n(CCC)c1=O,Potency,[1],inactive
same,Potency,[3],inactive
same,Potency,[4],inactive
CCC(=O)N[C@H]1CC[C@H](C(=O)N(C)c2ccc(-c3nc4ccccc4o3)cc2)C1,Potency,[1],18.7 µM (active)
same,Potency,[4],inactive
CCOC(=O)N[C@@H]1CC[C@@H]2[C@@H](C1)C[C@H]1C(=O)O[C@H](C)[C@H]1[C@@H]2C=Cc1ccc(-c2cccc(F)c2)cn1,Potency,[1],14.8 µM (active)
same,Potency,[5],inactive
same,Potency,[4],inactive
Cc1n[nH]c(C)c1Cc1sc2c(c1C(=O)N1C[C@H](O)CO1)c(=O)n(C)c(=O)n2CC(C)C,Potency,[1],inactive
same,Potency,[2],inactive
same,Potency,[3],inactive
same,Potency,[4],inactive
COCC(=O)NCC=Cc1ccc2ncnc(Nc3ccc(Oc4ccc(C)nc4)c(C)c3)c2c1,IC50 (viability decrease),[6],20.9 µM (active)
C[C@]12CCC(=O)C=C1CC[C@@H]1[C@@H]2[C@@H](O)C[C@@]2(C)[C@H]1CC[C@]2(O)C(=O)CO,Potency,[1],inactive
same,Potency,[5],inactive
same,Potency,[7],inactive
same,Potency,[4],inactive
CCOC(=O)C1=C[C@@]2(CC)CCCN3CCc4c(n1c1ccccc41)[C@H]32,IC50 (viability decrease),[6],inactive
Nc1cccc(S(=O)(=O)N2CCCN(S(=O)(=O)c3ccc4c(c3)OCCO4)CC2)c1,IC50 (viability decrease),[6],inactive
same,Potency,[5],inactive
CC1(C)CNc2cc(NC(=O)c3cccnc3NCc3ccncc3)ccc21,Potency,[1],inactive
same,Potency,[3],inactive
same,Potency,[4],inactive
COc1ccc(-c2c(-c3ccc(O)cc3O)n[nH]c2C)cc1,IC50 (viability decrease),[6],26.4 µM (active)
N#CC[C@H](C1CCCC1)n1cc(-c2ncnc3[nH]ccc23)cn1,Potency,[1],inactive
same,Potency,[3],26.4 µM (active)
same,Potency,[4],inactive
COc1nc(-c2ccc3c(c2)OCO3)n(-c2ccc(NC(=O)CSc3ccccc3)cc2)n1,Potency,[1],inactive
same,Potency,[3],inactive
same,Potency,[4],inactive
CC[C@@H](C)[C@H](NC(=O)[C@H](CC1CCCCC1)NC(=O)c1ccno1)C(=O)N1CCC2(CCc3ccccc32)CC1,Potency,[1],11.8 µM (active)
same,Potency,[3],inactive
same,Potency,[4],inactive
Nc1ncnc2nc(-c3ccc(N4CCOCC4)nc3)cc(-c3cccc(Br)c3)c12,IC50 (viability decrease),[6],26.4 µM (active)
same,Potency,[5],inactive
same,Potency,[2],inactive
same,Potency,[3],inactive
same,outcome,[8],inactive
same,Potency,[7],inactive
same,Potency,[4],inactive
COc1ccc(-c2oc3cc(OC)ccc3c2C(=O)c2ccc(C#N)cc2)cc1,Potency,[1],inactive
same,Potency,[2],inactive
same,Potency,[3],inactive
same,Potency,[4],inactive
Cc1cc2c(F)c(Oc3ncnn4cc(OC[C@@H](C)O)c(C)c34)ccc2[nH]1,Potency,[1],inactive
same,Potency,[5],inactive
same,Potency,[4],0.935 µM (active)
Cn1c(=O)c(F)c(Nc2ccc(I)cc2F)c2c(=O)n(C[C@@H](O)CO)cnc21,Potency,[1],8.33 µM (active)
same,Potency,[3],inactive
same,Potency,[4],inactive
Cc1c(CN2CCN(C(=O)C(C)C)CC2)sc2c(N3CCOCC3)nc(-c3cnc(N)nc3)nc12,Potency,[1],0.166 µM (active)
same,Potency,[3],0.0833 µM (active)
Cc1cc([C@@H](C)Nc2ccccc2C(=O)O)c2nc(N3CCOCC3)cc(=O)n2c1,Potency,[1],14.8 µM (active)
same,Potency,[4],inactive
